# Experimental data: PubChem BioAssay (EPA / NIEHS)
# Records with an inconclusive call do not appear. The source made the active and inactive calls. The calls were made as follows, unless noted: active = hit-call score of the fitted dose curve at least 0.9, where 1 is the maximum; inactive = score below 0.9.
# How the values were obtained:
# [1] = CCTE_Shafer_MEA_acute_spike_number: CCTE's Neural Acute Assay for Total Number of Spikes, Shafer Lab (AID 2284008);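 as to AC50: curve fitted for decrease in spike count so AC50 reflects inhibitors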
# Summary of the method: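 Primary rat cortical neurons on 16-electrode MEA wells; on DIV 13 or 15, 40-min baseline then 40-min recording with compound (0.03-40 uM) at 37 C. Spikes detected at 8x rms noise; percent change versus baseline, DMSO as negative control.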
# [2] = CCTE_Shafer_MEA_acute_firing_rate_mean: CCTE's Neural Acute Assay for Mean Firing Rate, Shafer Lab (AID 2284009);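 also: analyzed for loss of signal so actives lower firing rate relative to DMSO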
# Summary of the method: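 Spontaneous spiking of primary rat cortical networks, DIV 13/15, 37 C. Compound 0.03-40 uM, n ≥3 wells; 40 min baseline vs 40 min treated. Endpoint fitted in loss-of-signal direction against DMSO.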
# [3] = CCTE_Harrill_HTTr_Viability_MCF7: CCTE's 6-hour Cell Viability Assessment for the High-Throughput Transcriptomics (HTTr) Platform, in MCF-7 cells cultured in DMEM + 10% fetal bovine serum, Harrill Lab (AID 2284010)
# Summary of the method: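 Propidium iodide exclusion, imaged by high-content analysis, gauged viability after a six-hour exposure across eight concentrations. Cells were MCF-7 grown in DMEM with 10% fetal bovine serum; fits run in both directions against DMSO.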
# [4] = CCTE_Harrill_HTTr_Apoptosis_MCF7: CCTE's 6-hour Apoptosis Assessment for the High-Throughput Transcriptomics (HTTr) Platform, in MCF-7 cells cultured in DMEM + 10% fetal bovine serum, Harrill Lab (AID 2284011)
# Summary of the method: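 MCF-7 cells in DMEM + 10% fetal bovine serum were exposed to chemicals for 6 hours over an eight-point dilution series. Caspase-3/7 activation was imaged by high content imaging with CellEvent Caspase 3/7 Green; bidirectional fitting used DMSO as baseline.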
# [5] = CCTE_Harrill_HTTr_CellCount_MCF7: CCTE's Cell Proliferation Assessment for the High-Throughput Transcriptomics (HTTr) Platform, Harrill Lab (AID 2284012; active = hit-call score of the fitted dose curve at least 0.9, where 1 is the maximum;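 also: cells exposed to compound for six hours; intended direction is loss of nuclei count meaning fewer cells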)
# Summary of the method: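 Cell count from high-content imaging of Hoechst-labeled nuclei serves as viability/growth readout. Chemicals were applied to MCF-7 cells in eight concentrations for six hours, with fitting in both directions relative to DMSO.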
# [6] = CCTE_Shafer_MEA_acute_burst_number: CCTE's Neural Acute Assay for Single-Electrode Bursts, Shafer Lab (AID 2284013)
# Summary of the method: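 Burst totals were derived with adaptive spike detection (8x rms threshold) on filtered signals from rat cortical cultures; change relative to pre-treatment baseline after 40-min compound exposure (0.03-40 uM) was fitted in the negative direction against DMSO.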
# [7] = biological target: Nucleoli Translocation, AR (gene 367) (UniProt P10275); assay: UPITT_HCI_U2OS_AR_TIF2_Nucleoli_Antagonist: University of Pittsburgh U2OS Androgen Receptor-Transcriptional Intermediary Factor 2 (AR-TIF2) Antagonism High Content Imaging Assay for Nucleoli Translocation (AID 2283997; active = hit-call score of the fitted dose curve at least 0.9, where 1 is the maximum)
# Chain of Nucleoli Translocation, AR (gene 367) (P10275 whole entry, looked up): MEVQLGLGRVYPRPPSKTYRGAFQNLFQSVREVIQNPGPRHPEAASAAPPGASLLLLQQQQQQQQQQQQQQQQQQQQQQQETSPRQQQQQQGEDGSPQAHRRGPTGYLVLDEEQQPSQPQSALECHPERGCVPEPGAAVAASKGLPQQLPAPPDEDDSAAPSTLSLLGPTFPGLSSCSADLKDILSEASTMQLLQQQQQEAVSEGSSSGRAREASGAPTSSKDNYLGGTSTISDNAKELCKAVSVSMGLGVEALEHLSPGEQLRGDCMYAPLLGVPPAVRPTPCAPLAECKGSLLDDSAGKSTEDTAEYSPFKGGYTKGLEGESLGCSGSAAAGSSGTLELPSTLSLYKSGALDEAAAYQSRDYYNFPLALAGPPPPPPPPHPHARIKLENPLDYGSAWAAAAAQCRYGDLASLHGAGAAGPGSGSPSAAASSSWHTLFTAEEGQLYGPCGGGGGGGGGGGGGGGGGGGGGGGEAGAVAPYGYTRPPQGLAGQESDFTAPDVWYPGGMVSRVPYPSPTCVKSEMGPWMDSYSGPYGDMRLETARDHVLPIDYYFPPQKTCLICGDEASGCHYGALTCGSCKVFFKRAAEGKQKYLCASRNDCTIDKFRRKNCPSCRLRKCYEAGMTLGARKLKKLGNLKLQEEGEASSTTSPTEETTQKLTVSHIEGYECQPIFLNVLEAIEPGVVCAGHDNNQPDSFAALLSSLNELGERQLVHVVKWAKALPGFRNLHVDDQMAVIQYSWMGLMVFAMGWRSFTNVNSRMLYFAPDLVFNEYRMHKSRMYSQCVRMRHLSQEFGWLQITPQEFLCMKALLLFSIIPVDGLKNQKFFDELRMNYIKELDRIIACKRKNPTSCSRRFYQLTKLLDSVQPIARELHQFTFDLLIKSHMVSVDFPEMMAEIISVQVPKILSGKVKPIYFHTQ
# Summary of the method: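 An antagonist-mode imaging screen: engineered U2OS (AR-RFP, TIF2-GFP) exposed to 20 uM compound, 0.2% DMSO. Activity reflects nucleolar red fluorescence change relative to DHT baseline.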
# [8] = biological target: Ratio of Nucleoli Translocation and Cytoplasm, AR (gene 367) (UniProt P10275); assay: UPITT_HCI_U2OS_AR_TIF2_Nucleoli_Cytoplasm_Ratio_Antagonist: University of Pittsburgh U2OS Androgen Receptor-Transcriptional Intermediary Factor 2 (AR-TIF2) Antagonism High Content Imaging Assay for Ratio of Nucleoli Translocation and Cytoplasm (AID 2283999; active = hit-call score of the fitted dose curve at least 0.9, where 1 is the maximum;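 also: antagonists lower the DHT-driven ratio of nucleolar to cytoplasmic red signal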)
# Chain of Ratio of Nucleoli Translocation and Cytoplasm, AR (gene 367) (P10275 whole entry, looked up): as above
# Summary of the method: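 High-content imaging of red fluorescence ratio, nucleoli versus cytoplasm, in U2OS expressing AR-RFP and TIF2-GFP, fitted relative to DHT. Compounds tested once at 20 uM final, then 0.195 to 50 uM final in serial dilution.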
# [9] = biological target: Ratio of Nucleoli Translocation and Cytoplasm, AR (gene 367) (UniProt P10275); assay: UPITT_HCI_U2OS_AR_TIF2_Nucleoli_Cytoplasm_Ratio_Agonist: University of Pittsburgh U2OS Androgen Receptor-Transcriptional Intermediary Factor 2 (AR-TIF2) Agonism High Content Imaging Assay for Ratio of Nucleoli Translocation and Cytoplasm (AID 2284000; active = hit-call score of the fitted dose curve at least 0.9, where 1 is the maximum;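 also: hits raise the red nucleolar to cytoplasm ratio above vehicle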)
# Summary of the method: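 Primary screen at 20 uM final (0.2% DMSO), then triplicate confirmation and dose-response from 0.195 to 50 uM final (0.5% DMSO). Cells: U2OS with AR-RFP and TIF2-GFP. Endpoint is the nucleoli/cytoplasm red-fluorescence ratio, gain-of-signal vs DMSO.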
# [10] = TOX21_TRB_BLA_Antagonist_Followup_viability: Viability Assessment in the Tox21 Thyroid Hormone Receptor beta Antagonism Beta-lactamase (BLA) Follow-Up Assay (AID 2283961; active = hit-call score of the fitted dose curve at least 0.9, where 1 is the maximum)
# Summary of the method: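 HEK293T cells stably expressing GAL4-DBD/human TRβ-LBD with UAS-bla reporter, 3,000 cells/well in phenol red-free DMEM, 2% charcoal-stripped FBS. Compounds at 11 concentrations in triplicate, 18 h at 37C/5% CO2; viability by CellTiter-Glo luminescence after 30 min at room temperature.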
# [11] = TOX21_TR_RXR_BLA_Antagonist_Followup_viability: Viability Assessment in the Tox21 Thyroid Hormone Receptor beta Retinoid X Receptor alpha (RXRa) Antagonism Beta-lactamase (BLA) Follow-Up Assay (AID 2283979; active = hit-call score of the fitted dose curve at least 0.9, where 1 is the maximum)
# Summary of the method: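 RXRa-UAS-bla HEK293T cells seeded 2,500/well in phenol red-free DMEM with 2% charcoal-stripped FBS, attached 5 h, then exposed to compounds at 11 concentrations in triplicate for 16 h at 37C/5% CO2. Viability read by CellTiter-Glo ATP luminescence; bidirectional fit versus DMSO.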
smiles,measurement,setting,value
CCC(=O)OCc1ccccc1,outcome,[1],inactive
same,outcome,[2],inactive
same,outcome,[3],inactive
same,outcome,[4],inactive
same,outcome,[5],inactive
same,outcome,[6],inactive
OC1OC[C@@H](O)[C@H](O)[C@H]1O (stereo partly drawn),outcome,[1],inactive
same,outcome,[2],inactive
same,outcome,[6],inactive
CCCOCC(C)O (stereo not drawn),outcome,[7],inactive
same,outcome,[8],inactive
same,outcome,[9],inactive
same,outcome,[3],inactive
same,outcome,[4],inactive
O=C[C@@H](O)[C@H](O)[C@H](O)CO,outcome,[7],inactive
same,outcome,[8],inactive
same,outcome,[9],inactive
CC(=O)O[C@]1(C(C)=O)CC[C@H]2[C@@H]3C[C@H](C)C4=CC(=O)CC[C@]4(C)[C@H]3CC[C@@]21C,outcome,[10],inactive
same,outcome,[11],inactive
same,outcome,[3],inactive
same,outcome,[4],inactive
Cc1cccc(Nc2ccccc2C(=O)O)c1C,outcome,[3],inactive
same,outcome,[4],inactive
CC1(C)[C@@H]2CC[C@@]1(C)[C@H](O)C2,outcome,[3],inactive
same,outcome,[4],inactive
NC(N)=NC(=O)c1nc(Cl)c(N)nc1N,outcome,[3],inactive
same,outcome,[4],inactive
CC(C)[C@H]1CC[C@@H](C)CC1=O,outcome,[3],inactive
same,outcome,[4],inactive
same,outcome,[5],inactive
COc1cc2ncnc(Nc3cccc(Cl)c3)c2cc1OC,outcome,[3],inactive
same,outcome,[4],inactive
same,outcome,[5],inactive
CC(c1cc2ccccc2s1)N(O)C(N)=O (stereo not drawn),outcome,[3],inactive
same,outcome,[4],inactive
same,outcome,[5],inactive
S=C(S)NCCNC(=S)S,outcome,[3],inactive
same,outcome,[4],inactive
c1ccc2sc(SN(C3CCCCC3)C3CCCCC3)nc2c1,outcome,[3],inactive
same,outcome,[4],inactive
O=C(O)CCCCCCCC(=O)O,outcome,[3],inactive
same,outcome,[4],inactive
COC(C)CCO (stereo not drawn),outcome,[3],inactive
same,outcome,[4],inactive
Cc1ccc(C(=O)c2cc(O)c(O)c([N+](=O)[O-])c2)cc1,outcome,[3],inactive
same,outcome,[4],inactive
CC(C)(Oc1ccc(CCNC(=O)c2ccc(Cl)cc2)cc1)C(=O)O,outcome,[3],inactive
same,outcome,[4],inactive
same,outcome,[5],inactive
CCCCN,outcome,[3],inactive
same,outcome,[4],inactive
CNC[C@H](O)c1cccc(O)c1,outcome,[3],inactive
same,outcome,[4],inactive
CC(=O)OCC=Cc1ccccc1,outcome,[3],inactive
same,outcome,[4],inactive
Clc1ccc(Cl)c(Cl)c1Cl,outcome,[3],inactive
same,outcome,[4],inactive
same,outcome,[5],inactive
CC1CCC(C(C)(C)O)CC1 (stereo not drawn),outcome,[3],inactive
same,outcome,[4],inactive
CCCCCCCCCCCCOCCO,outcome,[3],inactive
same,outcome,[4],inactive
CCCCO,outcome,[3],inactive
same,outcome,[4],inactive
C=C[Si](OCC)(OCC)OCC,outcome,[1],inactive
same,outcome,[2],inactive
same,outcome,[6],inactive
CN1Cc2c(N)cccc2C(c2ccccc2)C1 (stereo not drawn),outcome,[3],inactive
same,outcome,[4],inactive
Cc1cccc(C)c1C,outcome,[3],inactive
same,outcome,[4],inactive
O=C(O)c1ccc([N+](=O)[O-])cc1,outcome,[3],inactive
same,outcome,[4],inactive
C=CCOc1nc(OCC=C)nc(OCC=C)n1,outcome,[3],inactive
same,outcome,[4],inactive
same,outcome,[5],inactive
Nc1cc([N+](=O)[O-])ccc1O,AC50,[1],2980 nM (active)
same,outcome,[2],inactive
same,outcome,[6],inactive
O=C[C@H](O)[C@H](O)[C@H](O)CO,outcome,[3],inactive
same,outcome,[4],inactive
O=C(Nc1ccccc1)c1cc([N+](=O)[O-])ccc1Cl,outcome,[3],inactive
same,outcome,[4],inactive
CC[Si](OC(C)=O)(OC(C)=O)OC(C)=O,outcome,[1],inactive
same,outcome,[2],inactive
same,AC50,[6],429 nM (active)
OCCN1CCNCC1,outcome,[3],inactive
same,outcome,[4],inactive
Clc1ccc2c(c1)C(N1CCNCC1)=Nc1ccccc1O2,outcome,[3],inactive
same,outcome,[4],inactive
same,outcome,[5],inactive
CC(C)=CCO,outcome,[3],inactive
same,outcome,[4],inactive
CC(CCO)CCc1ccccc1 (stereo not drawn),outcome,[3],inactive
same,outcome,[4],inactive
CC(CN1c2ccccc2Sc2ccccc21)N(C)C (stereo not drawn),outcome,[3],inactive
same,outcome,[4],inactive
CNCCCC12CCC(c3ccccc31)c1ccccc12,AC50,[3],47300 nM (active)
same,outcome,[4],inactive
same,outcome,[5],inactive
CC(C)C[C@H]1C(=O)N2CCC[C@H]2[C@]2(O)O[C@](NC(=O)[C@@H]3C=C4c5cccc6[nH]c(Br)c(c56)C[C@H]4N(C)C3)(C(C)C)C(=O)N12,outcome,[3],inactive
same,outcome,[4],inactive
same,outcome,[5],inactive
O=C(O)c1ccc(C(=O)O)cc1,outcome,[3],inactive
same,outcome,[4],inactive
same,outcome,[5],inactive
C=O,outcome,[3],inactive
same,outcome,[4],inactive
same,outcome,[5],inactive
N#Cc1ccc(CC(=NNC(=O)Nc2ccc(OC(F)(F)F)cc2)c2cccc(C(F)(F)F)c2)cc1,outcome,[3],inactive
same,outcome,[4],inactive
O=C(O)Cc1cccc2ccccc12,outcome,[3],inactive
same,outcome,[4],inactive
same,outcome,[5],inactive
CCCCNC(=O)NS(=O)(=O)c1ccc(C)cc1,outcome,[3],inactive
same,outcome,[4],inactive
same,outcome,[5],inactive
CCCCCCCCCCCCCCCC(=O)O,outcome,[3],inactive
same,outcome,[4],inactive
same,outcome,[5],inactive
CC(=O)C(=O)O,outcome,[3],inactive
same,outcome,[4],inactive
same,outcome,[5],inactive
O=C(O)c1cn(C2CC2)c2cc(N3CCNCC3)c(F)cc2c1=O,outcome,[3],inactive
same,outcome,[4],inactive
same,outcome,[5],inactive
CNC(=O)Oc1ccc2c(c1)[C@]1(C)CCN(C)[C@@H]1N2C,outcome,[3],inactive
same,outcome,[4],inactive
same,outcome,[5],inactive
Cc1ccc(C=O)s1,outcome,[3],inactive
same,outcome,[4],inactive
same,outcome,[5],inactive
CN1[C@@H]2CC(OC(=O)[C@H](CO)c3ccccc3)C[C@H]1[C@@H]1O[C@@H]12 (stereo partly drawn),outcome,[3],inactive
same,outcome,[4],inactive
same,outcome,[5],inactive
Cc1c(Cl)c(=O)oc2cc(O)ccc12,outcome,[3],inactive
same,outcome,[4],inactive
same,outcome,[5],inactive
O=C1C(c2[nH]c3ccc(S(=O)(=O)O)cc3c2O)=Nc2ccc(S(=O)(=O)O)cc21,outcome,[3],inactive
same,outcome,[4],inactive
same,outcome,[5],inactive
CCN(CC)c1ccc2c(-c3ccccc3C(=O)O)c3ccc(=[N+](CC)CC)cc-3oc2c1,AC50,[3],394 nM (active)
same,outcome,[4],inactive
same,outcome,[5],inactive
Cc1c(N(C)C)c(=O)n(-c2ccccc2)n1C,outcome,[3],inactive
same,outcome,[4],inactive
same,outcome,[5],inactive
CC(C)Oc1ccccc1O,outcome,[3],inactive
same,outcome,[4],inactive
same,outcome,[5],inactive
O=P(c1ccccc1)(c1ccccc1)c1ccccc1,outcome,[3],inactive
same,outcome,[4],inactive
same,outcome,[5],inactive
